Assays:
Assay in all cases: PBM binding z-score (relative to random genomic background probes); higher = stronger binding; sequences stand for … in GC…GCGATTGACAGCGTAGAATGAAGG
[1] = test system: FXR:RXRa (NR concentration 270 nM, RXRa partner concentration 90 nM)
In short: (§1)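 Antibodies against each partner of ligand-free nuclear receptor dimers (one per run) detected binding on custom Agilent 4×180K protein-binding microarrays after 1 h incubation. The double-stranded probes had 34-nt variable regions carrying direct-repeat seeds, single-nucleotide variants, half-site ablations and random human genomic background sequences. Binding z-scores, from regression-normalized fluorescence, use the random background probes as reference.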

[2] = test system: LXRa:RXRa (NR concentration 270 nM, RXRa partner concentration 90 nM)
In short: as §1

[3] = test system: LXRa homodimer (NR concentration 270 nM)
In short: as §1

[4] = test system: LXRb:RXRa (NR concentration 270 nM, RXRa partner concentration 90 nM)
In short: as §1

[5] = test system: LXRb homodimer (NR concentration 270 nM)
In short: as §1

[6] = test system: PPARa:RXRa (NR concentration 270 nM, RXRa partner concentration 90 nM)
In short: as §1

[7] = test system: PPARg:RXRa (NR concentration 180 nM, RXRa partner concentration 90 nM)
In short: as §1

[8] = test system: PPARg:RXRa 270nM:90nM, anti-RXR (NR concentration 270 nM, RXRa partner concentration 90 nM)
In short: as §1

[9] = test system: PPARg:RXRa 30nM:10nM, anti-RXR (NR concentration 30 nM, RXRa partner concentration 10 nM)
In short: as §1

[10] = test system: PPARg:RXRa 90nM:30nM, anti-RXR (NR concentration 90 nM, RXRa partner concentration 30 nM)
In short: as §1

Sequence | PBM binding z-score [1] | PBM binding z-score [2] | PBM binding z-score [3] | PBM binding z-score [4] | PBM binding z-score [5] | PBM binding z-score [6] | PBM binding z-score [7] | PBM binding z-score [8] | PBM binding z-score [9] | PBM binding z-score [10]
ACTATTAGTTGACTTAGGGCAGCCGATACGACGC | -0.0135 | -0.0603 | 0.0917 | -0.372 | 0.721 | -0.383 | 0.697 | 0.151 | -0.128 | 0.0745
ATCTCTAGGTAAGACTGAGTTCAGTGAAGAACGC | 0.449 | 0.657 | 0.601 | 0.352 | 0.691 | 0.568 | -0.0566 | 0.369 | 0.167 | 0.0734
GCTAGTTGGTCCGTAAAAGGTCACACACCGGTCG | 3.14 | 4.48 | 3.93 | 3.92 | 0.618 | 4.14 | 1.33 | 3.29 | 0.779 | 2.39
AGTCAACGTTCACTAGGTAACGTAAGATTCAGCT | -0.243 | -0.0638 | -0.401 | -0.00739 | 0.00206 | 0.525 | 0.874 | 0.511 | 0.121 | 0.475
CGTCAAAGTTCATCTAAGGTAACGTAAAGCACGC | 6.89 | 6.38 | 4.65 | 4.03 | 2.11 | 4.73 | 4.57 | 5.27 | 2.69 | 4.22
CGAACTAGGTCAAGGACAGTGCATCTCCGCACGC | 3.37 | 2.49 | 0.582 | 1.38 | -0.386 | 4.35 | 7.23 | 6.31 | 3.38 | 5.86
ATCTCTAGGTAAACATAGTTCAGTGAATGCAAAT | 0.367 | 4.22 | 0.983 | 1.07 | 0.728 | 0.819 | 1.12 | 1.07 | 0.499 | 0.945
CAGACTAGGTCAAGGTCAAAGTCGGTTTGTGCCA | 6.13 | 5.42 | 3.5 | 4.36 | 0.864 | 5.62 | 7.72 | 7.03 | 5.17 | 6.78
TCAGACAGGTGAAGGTAACACAGGTACGCAGTCG | 1.04 | 1.17 | 0.113 | 1.01 | 0.0867 | 1.53 | 1.29 | 2.67 | 3.9 | 3.28
AGAATGAGGTTATACCTAGATCAGGGAAGAAAGT | 1.65 | 1.87 | -0.0251 | 1.31 | -0.249 | 3.15 | 1.77 | 1.63 | 0.532 | 1.09
CCTACTGGGGCAAGGTTACCATAACGCACAGCCA | 0.343 | 0.654 | -0.167 | 0.621 | -0.484 | 2.59 | 4.74 | 4.44 | 2.15 | 4.29
CCGACTGGGGCATAAGGTAACCATAAGCCAGCCC | 0.215 | 0.187 | -0.284 | -0.112 | -1.47 | 1.08 | 2.79 | 3.22 | 1.32 | 3.24
CCGACTGGGGCAGAAAGGGTACCATACCATCCGG | -0.642 | -0.505 | -0.574 | -0.581 | -1.48 | 0.209 | 0.831 | 0.193 | -0.692 | 0.0495
CGTCCAAGGTCAGAGAAGTCAGTGAATGCCGAGT | 4.48 | 2.9 | 0.222 | 2.17 | -0.0616 | 3.73 | 1.89 | 2.54 | 0.704 | 1.5
AATACAGGGTCATCGTAGGCCAGAGAACGCACAG | 7.44 | 6.64 | 2.11 | 4.8 | 1.09 | 6.16 | 7.11 | 6.17 | 2.74 | 5.08
ATCGAAAGGTCCTGAGGTGAGTATACAGAAAGGC | 0.12 | 0.275 | -0.698 | 0.248 | -0.388 | 1.21 | 0.686 | 0.415 | 0.534 | 1.08
ATACCAAGGTGATCGTGAGGTCGTTGTTACTAAC | 1.57 | 1.11 | 0.763 | 1.32 | 0.361 | 1.47 | 0.364 | 0.56 | -0.301 | 0.535
CCTTACGGCTCAAGGTTATAGCACGGGTGGTACG | 0.272 | 0.347 | 0.117 | 0.126 | -0.259 | 0.445 | 0.607 | 0.552 | 0.388 | 0.076

Sequence | PBM binding z-score [1] | PBM binding z-score [2] | PBM binding z-score [3] | PBM binding z-score [4] | PBM binding z-score [5] | PBM binding z-score [6] | PBM binding z-score [7] | PBM binding z-score [8] | PBM binding z-score [9] | PBM binding z-score [10]
CCTACTGGGCCATTCAGAGGTCCTTGATCATATG | -0.359 | -0.572 | -0.215 | -0.597 | -0.529 | 0.27 | 0.118 | 0.194 | -0.728 | -0.16
ACAGACAGGTGATTAAGGTAACTCAGGCTATCAT | 0.396 | 0.0407 | -0.11 | -0.0714 | -0.205 | 0.176 | 0.468 | 0.0075 | 0.0784 | 0.0739
TAGCCTGGGTCATGCGGGCCAGTATAGTGTCGGC | 3.19 | 1.79 | -0.665 | 1.03 | -0.444 | 3.4 | 2.12 | 2.48 | 0.16 | 1.54
GCGACTGGGGCAAAGCAGGTTACTATAAGGTTGG | 0.109 | 0.31 | -0.478 | 0.342 | -0.602 | 1.4 | 1.31 | 1.5 | 0.185 | 1.06
GGAACGAGGGCAAAGTTGATAGGATCTGTCGACG | 1.38 | 1.05 | -0.433 | 0.86 | -0.537 | 4.22 | 6.9 | 6.73 | 5.71 | 6.95
TATACAGGGTCAAAGGCCTGAGTACGAATGTCGA | 7.13 | 6.36 | 2.31 | 4.5 | 2.28 | 5.81 | 6.92 | 6.47 | 3.45 | 5.74
ATCTCTAGGTAACCAAGTTCAGCGAATGCCGAAC | 0.438 | 0.886 | 0.803 | 0.7 | 0.602 | 1.4 | 0.655 | 1.07 | 0.316 | 0.524
CAAACTAGGTCACGAAAGGTGAAAGTCGAATGAC | 5.43 | 5.63 | 0.891 | 4.24 | 0.569 | 6.05 | 9.57 | 7.7 | 6.24 | 7.8
TCATATAGGTAAATGCTAGGTGATAGTCCGATCT | 0.869 | 0.734 | -0.164 | 0.564 | -0.125 | 1.2 | 1.13 | 2.24 | 3.56 | 2.87
TCTCGGAGGACACGAAAGGTAAGAGCTCGACATC | 0.311 | -0.0644 | -0.636 | -0.242 | -1.12 | 0.039 | 0.278 | 0.941 | 2.19 | 1.28
CAAACTAGGTCAAGAGGTCTAAGTCCGCTTCCCG | 3.48 | 2.8 | 0.46 | 1.7 | -0.0852 | 4.97 | 7.75 | 6.93 | 4.73 | 6.71
AATACAGGGTCATCGTAGGCCAGAGTGCGCACAG | 7.13 | 6.46 | 2.47 | 4.75 | 1.07 | 5.99 | 6.7 | 6.16 | 2.72 | 4.73
TCTTGTAGATCAGCAGGTTAAAAAAGCTGGCCAA | 0.198 | 0.216 | -0.0606 | 0.293 | -0.538 | 0.844 | -0.455 | 1.44 | 2.6 | 1.94
TAGCCTCGGTCATGGGCCAGTATACCACGCGAAC | 0.333 | 0.687 | 0.0533 | -0.073 | -0.572 | 0.143 | 0.374 | 0.188 | -0.674 | -0.0831
AGAACGAGGGCACGCTGAGTGGATAGCAGAGTAG | 0.65 | 0.494 | -0.357 | -0.0395 | -1.03 | 1.77 | 1.99 | 1.64 | 0.26 | 1.29
CATGCAGGGTCAGCTAGGCCAGAGTAGGGACGGC | 4.4 | 2.77 | -0.597 | 2.03 | -0.151 | 4.36 | 2.66 | 3.1 | 0.694 | 1.84
ATCTCTAGGTACCCAAGTTCAGTGAATGCCGAAC | 0.332 | 1.7 | 3 | 0.887 | 1.08 | 0.625 | 0.408 | 0.456 | 0.321 | 0.493
CAGACTGGGGCAGAAAGGTTACCATACCATCCGG | 1.11 | 1.5 | -0.0304 | 1.4 | 0.122 | 2.53 | 2.23 | 3.3 | 1.29 | 2.79
